92 compounds from PubChem BioAssay AID1377 (University of Pittsburgh Molecular Library Screening Center, 2008) can be followed below.

The whole screen tested about 220,000 compounds, of which about 830 (0.38%) were called active.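 How the source made its calls: active means activation, scaled between plate controls, above about 75% (limit read from the data); inactive means activation under that limit.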 What follows is part of a selection rich in actives, with near analogues and random picks from the rest.

This assay can be described thus: inhibitors of zVAD-triggered necroptosis, primary screen, L929 cells (AID 1377).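 Further: 0% = zVAD with DMSO and 100% = DMSO alone without zVAD.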 As to conditions: ATP luminescence, 24 h, at 10 µM, active compounds read high; with zVAD 60 µM unless noted.
For `COc1ccccc1-n1cnc2cc(C(=O)NCC3CCCO3)ccc21` (configuration not stated), the viability rescue was 1.84% (inactive).

On to `CCC(C)Sc1nnc(-c2c[nH]c3ccccc23)n1CCOC` (configuration not stated), for which the viability rescue was 2.86% [with zVAD 20 µM] (inactive).

Turning to `O=C(COC(=O)c1ccc(Cl)nc1)NCc1cccs1`, the viability rescue is 1% (inactive).

Take `CCn1c(SCC(=O)Nc2ccc(OC)c(OC)c2)nnc1-c1c[nH]c2ccccc12`: the viability rescue is 1.56% [with zVAD 20 µM] (inactive).

On to `NNC(=O)c1ccc(Cl)cc1Cl`, for which the viability rescue is 0.33% (inactive).

In the case of `Cc1cc(C)cc(NS(=O)(=O)c2ccc(F)cc2)c1`, the viability rescue was 0.04% (inactive).

Turning to `COc1ccc(N=Cc2c(O)[nH]c3ccccc23)cc1OC`, the viability rescue is 76.4% [with zVAD 20 µM] (active).

As for `C=CCO/N=C/C1=C(O)C(C(=O)OC)C(C)(C)CC1=O` (configuration not stated), the viability rescue is 4.04% (inactive).

With `Cc1cc(C)nc(NNC2=CC(=O)CC(C)(C)C2)n1`, the viability rescue was 0.66% (inactive).

Regarding `CC(NC(=S)NC1CCCCC1)C(c1ccccc1)N1CCOCC1` (configuration not stated), the viability rescue was -0.76% (inactive).

Regarding `O=C(C/C(=N\NC(=O)c1ccccc1Br)C(F)(F)F)c1cccs1`, the viability rescue is 0.26% (inactive).

In the case of `CCCOC(=O)c1c(NC(=O)c2cnn3c2NC(c2ccccc2)CC3C(F)(F)F)sc2c1CCCC2` (configuration not stated), the viability rescue was 7.75% [with zVAD 20 µM] (inactive).

As for `CC(=O)NCCC(=O)Nc1cc(S(=O)(=O)N2CCOCC2)ccc1N1CCOCC1`, the viability rescue is 0.76% (inactive).

Consider `CC1CCCCC1NC(=O)/C(C#N)=C/C=C/c1ccccc1[N+](=O)[O-]` (configuration not stated), for which the viability rescue is 77% (active).

For `COc1cc2c(C(=O)N3CCN(C)CC3)c(CSc3ccccc3)n(C)c2cc1Br`, the viability rescue is -0.59% (inactive).

`C/C(=C/C(=O)N1CCN(C)CC1)C(=O)O`: the viability rescue was 0.98% (inactive).

With `Cc1ccccc1NC(=O)CNc1ccccc1N1CCCCC1`, the viability rescue is 0.17% [with zVAD 20 µM] (inactive).

Regarding `O=C(Nc1nnc(C2CC2)s1)C1=NN(C2CCS(=O)(=O)C2)C(=O)CC1` (configuration not stated), the viability rescue was 1.75% (inactive).

Consider `CC(=O)Nc1ccc(/C=C/C(=O)c2ccccc2)cc1`, for which the viability rescue is 0.6% (inactive).

`CCNc1nc(NCC)nc(N/N=C/c2ccc(O)c(OC)c2)n1`: the viability rescue is 0.27% (inactive).

For `COCCNC(=O)c1ccccc1NS(=O)(=O)c1ccc(C)c([N+](=O)[O-])c1`, the viability rescue is 0.95% (inactive).

Take `Cc1cccc(NC(=O)/C=C/c2ccc3c(c2)OCO3)n1`: the viability rescue was 0.85% [with zVAD 20 µM] (inactive).

As for `Cc1cccc(C)c1NC(=O)CSc1ccc([N+](=O)[O-])cn1`, the viability rescue is 1.1% (inactive).

Turning to `CC(C)NC(=O)/C(C#N)=C\c1ccc(N(C)C)c(Br)c1`, the viability rescue was 0.11% (inactive).

Regarding `CCOC(=O)N1CCN(C(=O)CNC(=O)Cc2ccc(Cl)cc2)CC1`, the viability rescue is 80.3% (active).

In the case of `Nc1ccc(Nc2ccccc2)cc1`, the viability rescue is 0.51% [with zVAD 20 µM] (inactive).

As to `COc1cccc(Nc2nc(N)c([N+](=O)[O-])c(NCc3ccco3)n2)c1`, the viability rescue was -0.44% (inactive).

In the case of `NC1=NC[C@@H](Cc2ccc(O)cc2)N1CC1CCCCC1`, the viability rescue was 0.84% (inactive).

Take `Cc1ccc(NC(=O)COc2ccc(-n3ccnc3)cc2)cc1Cl`: the viability rescue is 76.3% [with zVAD 20 µM] (active).

As for `NC(=O)C[n+]1cccc(C(N)=O)c1`, the viability rescue is 1.24% (inactive).

`CC(C)OCCCNc1ncnc2c1[nH]c1ccc(F)cc12`: the viability rescue was 4.34% [with zVAD 20 µM] (inactive).

Take `O=C1NC(c2ccccc2)=NC1(Nc1ccccn1)C(F)(F)F` (configuration not stated): the viability rescue is 1.82% (inactive).

As for `CCCN=C1NC(=O)C(CC(=O)NCCc2ccc(OC)c(OC)c2)S1` (configuration not stated), the viability rescue was 0.51% [with zVAD 20 µM] (inactive).

`CCn1c(CN2C(=O)CSc3ccccc32)n[nH]c1=S`: the viability rescue is 0.15% (inactive).

On to `COc1cc(Cl)c(C)cc1NC(=O)COC(=O)c1cc(SC)ccc1Cl`, for which the viability rescue was -0.03% [with zVAD 20 µM] (inactive).

Turning to `CC(=O)Nc1ccc(NC(=S)NC(=O)/C=C/c2ccccc2)cc1`, the viability rescue was 80.5% (active).

As for `NC(=O)c1ccc(NC(=O)COC(=O)c2ccc([N+](=O)[O-])cc2)cc1`, the viability rescue was 1.41% (inactive).

As for `COCCCNC(=O)c1ccc2c(c1)ncn2-c1ccccc1OC`, the viability rescue was 13.6% (inactive).

As for `Cc1cccc(NC(=O)Nc2ccc3c(c2)OCO3)n1`, the viability rescue was 75.5% (active).

Regarding `O=S(=O)(NC1CC1)c1ccc2c3c(cccc13)CC2`, the viability rescue is 2.42% (inactive).

With `CC1CCCC(C)N1/N=C/c1ccccc1OC(F)F` (configuration not stated), the viability rescue was 2.14% (inactive).

As for `Cc1cccc(CSc2nc3c(c(=O)n2C)SCC3)c1`, the viability rescue was -0.37% (inactive).

Turning to `COc1cccc(/C=N/NC(=O)CNC(=O)c2ccc(S(=O)(=O)N3CCOCC3)cc2)c1OC`, the viability rescue is 0.08% (inactive).

For the compound `Cc1ccc(Nc2ccccc2N)cc1`, the viability rescue was 75.5% (active).

For the compound `COc1ccc2nc(NC(=O)NC3CCCCC3)sc2c1`, the viability rescue is 85.7% (active).

For the compound `O=C(/C=C/c1ccccc1[N+](=O)[O-])NCC1CCCO1` (configuration not stated), the viability rescue was 1.4% (inactive).

In the case of `CN(C)S(=O)(=O)Oc1ccccc1C(=O)Nc1ccccc1Cl`, the viability rescue was -0.16% (inactive).

Regarding `NC(=O)C1(N2CCCCC2)CCN(C2CC(=O)N(Cc3ccc(N4CCCC4=O)cc3)C2=O)CC1` (configuration not stated), the viability rescue was 0.13% (inactive).

Take `O=C(/C=C/c1ccccc1)c1ccccc1O`: the viability rescue is 1.78% (inactive).

Take `Cc1cc(-n2cnc(-c3cn(C)nc3C)n2)no1`: the viability rescue was 80.2% (active).

Consider `Cn1ccc(NC(=O)Nc2ccc(Cl)cc2)n1`, for which the viability rescue is 75.5% (active).

For `COc1ccc(C(=O)NNC(=O)c2cnccn2)cc1[N+](=O)[O-]`, the viability rescue is -0.17% (inactive).

In the case of `COc1ccc(Nc2nc(NCc3ccco3)nc(N/N=C/c3ccccc3Cl)n2)cc1`, the viability rescue was 0.33% (inactive).

Take `Cc1cccc(NC(=O)CSc2nc3c(c(=O)[nH]2)CCCC3)c1C`: the viability rescue is 0.25% (inactive).

Regarding `CCC(=O)c1ccc(OCC(=O)Nc2ccc3nc(C)sc3c2)cc1`, the viability rescue is 0.76% (inactive).

As for `CCOC(=O)N1CCN(C(=O)CSc2ccc(Cl)cc2)CC1`, the viability rescue is -0.42% [with zVAD 20 µM] (inactive).

Take `CN(C)S(=O)(=O)c1ccc(NC(=O)COC(=O)Cn2[nH]c(=O)c3ccccc3c2=O)cc1`: the viability rescue was 0.01% (inactive).

For `COc1cc(NS(=O)(=O)c2ccc(N/C=C(\C=O)c3nc4cc(Cl)ccc4o3)cc2)nc(OC)n1`, the viability rescue was 0.63% (inactive).

As to `CC(=O)Nc1ccc(S(=O)(=O)NCC(=O)OCc2cc(=O)oc3ccc4ccccc4c23)cc1`, the viability rescue was 0.62% (inactive).

As for `CCOC(=O)/C(C#N)=C/c1ccc(N2CCCCC2)cc1`, the viability rescue was 68.5% (inactive).

Turning to `O=C(c1ccc(F)cc1)C1CCN(Cc2cn[nH]c2-c2ccccc2)CC1`, the viability rescue is 0.29% (inactive).

For the compound `CC(C)C(=O)Nc1ccc2c3c(cccc13)CC2`, the viability rescue is 1.59% [with zVAD 20 µM] (inactive).

Consider `Cc1[nH]c(=O)c(C(=O)/C=C/c2ccccc2)c2c1CCCC2`, for which the viability rescue was 79.8% [with zVAD 20 µM] (active).

For `Cc1cc(C)nc(-n2nc(C)cc2NC(=O)c2ccc(F)cc2F)n1`, the viability rescue was 0.15% (inactive).

As to `CCN1CCCC1CNC(=O)c1cc2c(=O)n(C)c3ccccc3c2n1C` (configuration not stated), the viability rescue is 22.7% [with zVAD 20 µM] (inactive).

On to `CC(C)(C)NC(=O)C(=O)NCc1ccncc1`, for which the viability rescue was 0.53% (inactive).

For `CCOC(=O)c1cc(Sc2ccccc2N)cc(C(=O)OCC)n1`, the viability rescue was 0.51% (inactive).

As for `O=C(CSc1ccc([N+](=O)[O-])cn1)Nc1ccc(N2CCOCC2)cc1`, the viability rescue is 16.6% (inactive).

As to `OCCCNc1nccc(-c2cc(Nc3cccc(Cl)c3)ncn2)n1`, the viability rescue is 103% (active).

On to `CN(C(=O)CCn1c(=S)oc2ccccc21)C1CCCCC1`, for which the viability rescue is 0.16% (inactive).

Turning to `COc1ccc(-n2cnc3cc(NCc4ccco4)ccc32)cc1`, the viability rescue was 79.9% (active).

Take `COC(=O)C1=C(C)N(C(C)c2ccccc2)C(=O)/C1=C\c1ccco1` (configuration not stated): the viability rescue is 10.9% (inactive).

Regarding `CCc1cc2c(=O)c(-c3nc4ccccc4n3C)c(CCCC(=O)O)oc2cc1OC(=O)C(C)(C)C`, the viability rescue was 3.54% (inactive).

In the case of `c1ccc2c(c1)CSc1sccc1C2=C1CCNCC1`, the viability rescue was 1.55% (inactive).

On to `COc1ccc2nc(NC(=O)c3ccc(Br)s3)sc2c1`, for which the viability rescue is 0.35% (inactive).

As to `Cn1c2ccc(F)cc2c2nnc(NN)nc21`, the viability rescue was 1.53% (inactive).

In the case of `COC(=O)c1cccnc1NC(=S)NC(C)C`, the viability rescue is -0.14% (inactive).

Consider `Cc1ccc(NC(=O)NC(=O)N(C2CCCCC2)S(=O)(=O)c2ccccc2)cc1`, for which the viability rescue is 2.56% (inactive).

For the compound `Cc1cc(NC(=O)Nc2ccc(Cl)cc2)n(-c2ccccc2)n1`, the viability rescue is 22.9% (inactive).

With `CCCn1c(SCC(=O)Nc2cccc(C(=O)OCC)c2)nnc1-c1ccoc1C`, the viability rescue was -0.07% [with zVAD 20 µM] (inactive).

Take `COc1ccc(-c2cc(C(=O)NC(Cc3c[nH]c4ccccc34)C(=O)O)c(C)o2)cc1OC` (configuration not stated): the viability rescue was 1.33% (inactive).

With `CCOC(=O)C1(Cc2ccc(Cl)cc2)CCN(C(=O)C2=NNC(=O)CC2)CC1`, the viability rescue is -0.11% (inactive).

`O=C(COc1cccc(-n2cnnn2)c1)NCCC1=CCCCC1`: the viability rescue is 78.2% [with zVAD 20 µM] (active).

Turning to `COc1ccc(-n2cnc3cc(C(=O)NC4CCCC4)ccc32)cc1`, the viability rescue is 76.5% (active).

Consider `O=C(Nc1ccccc1)Nc1ccc(C(F)(F)F)cn1`, for which the viability rescue is 16.8% (inactive).

Turning to `COc1cc([C@H](Cc2ccccc2)NC(C)=O)oc(=O)c1`, the viability rescue is -0.39% (inactive).

With `Oc1ccc(/C=N/Nc2ccc(C(F)(F)F)cn2)cc1O`, the viability rescue is 78.6% (active).

`CC(C)NC(=S)NN=C1CCCCCCCCCCC1`: the viability rescue is 0.38% (inactive).

For `Cc1noc(C)c1C(=O)OCC(=O)N1CCN(S(=O)(=O)c2ccc3ccccc3c2)CC1`, the viability rescue is 0.85% (inactive).

As for `CCOC(=O)c1cn[nH]c1NC(=S)Nc1ccccc1`, the viability rescue was 2.47% (inactive).

With `O=C(/C=C/c1cccs1)NCc1cccnc1`, the viability rescue was 0.04% (inactive).

Regarding `COC(=O)C1=C(C(=O)OC)[C@@H]2N(C)c3ccccc3[C@@]23C[C@@H](C(=O)OC)N(C(C)=O)C3=N1`, the viability rescue was 0.26% (inactive).
